40 compounds from PubChem BioAssay (EPA / NIEHS) can be followed below.

Active and inactive are the calls of the source. How the source made its calls: active means hit-call score of the fitted dose curve at least 0.9, where 1 is the maximum; inactive means score below 0.9.

A short description of this assay: ATG_AP_1_CIS: Attagene CIS-FACTORIAL HepG2 Assay for human Activator Protein 1 (AP-1) (AID 2282931). Particulars: HepG2 Attagene cis-factorial AP-1 reporter mRNA; actives raise or lower the signal. Here is the method: ATG_CIS is a cell-based, multiplexed-readout assay that uses HepG2, a human liver cell line, with measurements taken at 24 hours after chemical dosing in a 24-well plate.ATG_AP_1_CIS is one of 52 assay component(s) measured or calculated from the ATG_CIS assay. It is designed to make measurements of mRNA induction, a form of inducible reporter, as detected with fluorescence intensity signals by Reverse transcription polymerase chain reaction (RT-PCR) and Capillary electrophoresis technology.Data from the assay component ATG_AP_1_CIS was analyzed into 1 assay endpoint. This assay endpoint, ATG_AP_1_CIS, was analyzed with bidirectional fitting relative to DMSO as the negative control and baseline of activity. Using a type of inducible reporter, measures of mRNA for gain or loss-of-signal activity can be used to understand the reporter gene at the transcription factor-level as they relate to the gene FOS and JUN. Furthermore, this assay endpoint can be referred to as a primary readout, because this assay has produced multiple assay endpoints where this one serves a reporter gene function. To generalize the intended target to other relatable targets, this assay endpoint is annotated to the dna binding intended target family, where the subfamily is basic leucine zipper.
Human liver HepG2 cells are transiently transfected with multiple reporter transcription units (MRTUs) in 6-well plates using FuGene 6 reagent (Roche; 3 ml FuGene/1 mg DNA). The MRTU constructs are regulated by a cis-regulating element (promoter). […] A major difference between the CIS and TRANS system is that in CIS activities of endogenous TFs are measured, whereas the TRANS assay evaluates changes in activities of exogenous, chimeric NR-Gal4 proteins. […] At the end of 24 hour incubation, total RNA was isolated using TriZol reagent (Invitrogen). The isolated RNA is then reverse-transcribed using oligo(dT) primer and Mo-MLV reverse transcriptase (Invitrogen) with DNAse I (Ambion) treatment for 30 min. The one-tenth of the produced cDNA was amplified by PCR using Taq DNA polymerase (Invitrogen) and two reporter sequence-specific primers. The PCR products were fluorescently labeled by primer extension with 6-arboxyfluorescein (6-FAM) 5'-labeled reporter sequence-specific primer (2 min at 95 C, 20 s at 68 C and 10 min at 72 C) and these products were digested with 5U of HpaI (New England Biolabs) for 2h at 37 C. The fragments were purified using Qiaquick PCR columns (Qiagen), analyzed on an ABI 3130xL genetic analyzer (Applied Biosystems) with peak positions identified by using a set of X-rhodamine (ROX)-labeled MapMarker1000 molecular weight standards (BioVentures). The raw capillary electrophoresis data was processed using Attagraph software (Attagene).
For `Cc1cc(C)c(O)c(C(C)(C)C)c1`, the compound was called inactive.
On to `NC(=O)C(F)(F)C(F)(F)C(F)(F)F`, for which the call was inactive.
For the compound `O=C=Nc1cccc2c(N=C=O)cccc12`, the compound was called inactive.
As a reminder, the AC50 is the concentration at which the activity in the assay is half-maximal. On to `CCN=C1C=CC(=C(c2ccc(N(CC)CC)cc2)c2ccc(N(CC)CC)cc2)c2ccccc21`, for which the half-maximal activity concentration (AC50) is 0.191 µM (active).
Consider `O=c1cccc[nH]1`, for which the compound was called inactive.
In the case of `CCOCN(C(=O)CS(=O)(=O)O)c1c(C)cccc1CC`, the compound was called inactive.
`OCCCCC(F)(F)C(F)(F)C(F)(F)C(F)(F)F`: the outcome was inactive.
Same read-out and setting: the value for `NC(=O)C(F)(F)C(F)(F)C(F)(F)C(F)(F)C(N)=O` was “inactive”; that for `O=S(=O)(O)CCC(F)(F)C(F)(F)C(F)(F)C(F)(F)C(F)(F)C(F)(F)C(F)(F)C(F)(F)F` was “inactive”; that for `O=c1[nH]cccc1O` was “inactive”.
Take `CCOCOCC`: the compound was classed as inactive.
In the case of `CC(C)=CCCC(C)O` (stereo not given), the compound was classed as inactive.
For the compound `OC(O)C(F)(F)C(F)(F)F`, the AC50 was 96 µM (active).
On the same count and under the same terms, the value for `O=S(=O)(Cl)C(F)(F)C(F)(F)C(F)(F)C(F)(F)C(F)(F)C(F)(F)C(F)(F)C(F)(F)F` was 57.3 µM (active); that for `Cc1cc(O)c(C(C)(C)C)cc1C(C)(C)C` was 11.1 µM (active).
As to `O=S(=O)(O)c1ccc(Cl)cc1`, the compound was classed as inactive.
Still for that read-out and setting: in the case of `NCC(F)(F)C(F)(F)C(F)(F)C(F)(F)C(F)(F)C(F)(F)F` it was “inactive”; in that of `CCCCCCCCCCCCCCCCC`, “inactive”; in that of `C=CC(=O)OCC(F)(F)C(F)(F)C(F)(F)C(F)(F)C(F)(F)C(F)(F)C(F)(F)C(F)F`, “inactive”.
The same measure, in the same setting: the value for `F[Si-2](F)(F)(F)(F)F` was “inactive”; that for `FC(F)(F)C(F)(F)C(F)(F)CC1CO1` (stereo not given) was “inactive”.
For the compound `OCC(F)(F)C(F)(F)C(F)(F)CO`, the compound was classed as inactive.
With `CCOC(=O)CC(=O)C(F)(F)C(F)(F)F`, the call was inactive.
On the same count and under the same terms, the value for `CCOC(=O)C1CC(=O)C(=C(O)C2CC2)C(=O)C1` (stereo not given) was “inactive”.
On the same count and under the same terms, the value for `CCC/C=C/CO` was “inactive”.
For the compound `CCCCCCCC/C=C\CCCCCCCC(=O)OCC(O)CO` (stereo not given), the AC50 is 100 µM (active).
On the same count and under the same terms, the value for `CCCCCCCCCCCC(=O)Cl` was 82.8 µM (active).
Consider `OCC(O)CC(F)(F)C(F)(F)C(F)(F)C(F)(F)F` (stereo not given), for which the result was inactive.
The same measure, in the same setting: in the case of `CC(C)(C)c1cc(CCC(=O)OCC(COC(=O)CCc2cc(C(C)(C)C)c(O)c(C(C)(C)C)c2)(COC(=O)CCc2cc(C(C)(C)C)c(O)c(C(C)(C)C)c2)COC(=O)CCc2cc(C(C)(C)C)c(O)c(C(C)(C)C)c2)cc(C(C)(C)C)c1O` it was “inactive”; in that of `O=C(Cl)c1ccc(Cl)cc1Cl`, “inactive”.
For the compound `CC(C)(C)C(=O)C1C(=O)c2ccccc2C1=O`, the AC50 is 30.3 µM (active).
The same measure, in the same setting: the value for `CCN(CC)c1ccc(N=Nc2ccccc2)cc1` was 72.7 µM (active).
Consider `N#CCCOCCC#N`, for which the outcome was inactive.
The same measure, in the same setting: the value for `COC(F)(C(F)F)C(F)(F)F` (stereo not given) was “inactive”.
`O=C1OC(=O)c2ccc3c4c(ccc1c24)C(=O)OC3=O`: the compound was called inactive.
On to `CC1=CCC(=O)O1`, for which the compound was classed as inactive.
As to `CCC(Cc1c(I)cc(I)c(N)c1I)C(=O)O` (stereo not given), the concentration at half-maximal activity (AC50) is 64.6 µM (active).
Take `CC(=O)CCC(C)C`: the compound was classed as inactive.
The same measure, in the same setting: the value for `COc1ccccc1C=O` was “inactive”; that for `NS(=O)(=O)C(F)(F)C(F)(F)C(F)(F)C(F)(F)C(F)(F)C(F)(F)F` was “inactive”.
